Compounds with a hit are over-represented: about 1.8% of the library has one in this group of screens.
Fam108B inh = mouse Fam108B serine hydrolase inhibitors, primary screen, counter-screen for RBBP9 inhibitor project, biochemical, fluorescence polarization; recombinant Fam108B, FP-Rh probe fluorescence polarization; inhibition, % at 9.51 µM; 0.33% of 300,000 active; AID 1947, 2009;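 active means inhibition above the screen mean inhibition plus 3 SD, computed separately per campaign, cut at about 18% in these data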;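 further: inhibitors lower polarization as less probe binds the enzyme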
LYPLA2 inh = LYPLA2 inhibitors, primary screen, counter-screen for PME1 inhibitor project, biochemical, fluorescence polarization, FP-Rh probe ABPP; 0.38% of 320,000 active; inhibition, % at 5.9 µM; recombinant LYPLA2;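 active means inhibition above the screen-wide mean plus 3 SD, limit set per campaign, cut at about 26% in these data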
Target sequence (O95372 whole entry, looked up): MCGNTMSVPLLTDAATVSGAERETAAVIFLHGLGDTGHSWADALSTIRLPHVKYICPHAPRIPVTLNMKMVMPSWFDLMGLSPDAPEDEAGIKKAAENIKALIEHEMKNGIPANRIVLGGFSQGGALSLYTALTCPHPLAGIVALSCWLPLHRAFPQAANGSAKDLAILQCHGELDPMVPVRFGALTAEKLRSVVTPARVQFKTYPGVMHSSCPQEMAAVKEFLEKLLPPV
LYPLA1 inh = LYPLA1 inhibitors, primary screen, counter-screen for PME1 inhibitor project, biochemical, fluorescence polarization, FP-Rh probe ABPP. Acyl-protein thioesterase 1 (Homo sapiens), O75608. AID 2174, 2009. inhibition, % at 5.9 µM. recombinant LYPLA1. 0.16% of 320,000 active;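 active means inhibition above the mean of all tested compounds plus 3 SD, set per campaign, cut at about 14% in these data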;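 further: inhibitors block serine hydrolase probe labeling of LYPLA1 so polarization falls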
Target sequence (O75608 whole entry, looked up): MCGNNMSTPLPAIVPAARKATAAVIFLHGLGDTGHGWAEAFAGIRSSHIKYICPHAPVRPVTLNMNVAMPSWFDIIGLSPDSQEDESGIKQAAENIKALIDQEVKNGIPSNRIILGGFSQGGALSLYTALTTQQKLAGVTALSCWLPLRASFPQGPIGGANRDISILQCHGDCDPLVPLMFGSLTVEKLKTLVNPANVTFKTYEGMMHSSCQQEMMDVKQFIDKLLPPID
PME-1 primary = PME-1 inhibitors via competitive probe labeling, primary screen, biochemical, fluorescence polarization, FP-Rh probe, HTS; Protein phosphatase methylesterase 1 (Homo sapiens), Q9Y570; inhibition, % at 5.9 µM; 0.53% of 320,000 active; recombinant PME-1;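 active means inhibition above the campaign mean of all compounds plus 3 SD, cut at about 26% in these data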;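 further: competitive labeling of PME-1 active site by serine hydrolase directed probe; inhibitors block probe labeling so polarization falls and inhibition rises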
PAD4 FP inh = human PAD4 inhibitors, primary screen, biochemical, fluorescence polarization, 1536-well format | Protein-arginine deiminase type-4 (Homo sapiens), Q9UM07 | recombinant PAD4, RCA probe fluorescence polarization | inhibition, % at 6.36 µM | 0.41% of 330,000 active;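 active means percent inhibition above a cutoff equal to the mean of all tested compounds plus 3 SD, cut at about 15% in these data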
GSTO1 inh = inhibitors of recombinant GSTO1, primary screen, counter-screen for RBBP9 inhibitor project, biochemical, fluorescence polarization; Glutathione S-transferase omega-1 (Homo sapiens), P78417; activity-based probe fluorescence polarization; inhibition, % at 5.96 µM; 1.1% of 300,000 active; AID 1974, 2009;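 active means inhibition above the campaign mean inhibition plus 3 SD, cut at about 35% in these data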
LYPLA1 conf = LYPLA1 inhibitors, retest, confirmation, counter-screen for PME1 inhibitor project, biochemical, fluorescence polarization, FP-Rh probe ABPP; shares compounds with LYPLA1 inh; recombinant LYPLA1; inhibition, % at 5.9 µM; 69% of 480 active;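 active means mean inhibition across replicates above the hit cutoff set in the primary screen, cut at about 15% in these data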;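 further: loss of FP-Rh probe labeling of LYPLA1 seen as lower polarization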
A number is an active result; - = inactive; . = not tested or not shown.

SMILES | Fam108B inh | LYPLA2 inh | LYPLA1 inh | PME-1 primary | PAD4 FP inh | GSTO1 inh | LYPLA1 conf
Cc1cc(C(=O)OCC(=O)N2CCCCCC2)ccc1[N+](=O)[O-] | . | - | - | - | - | . | .
CCOC(=O)C1(O)CSc2nc3sc(C(=O)O)c(C)c3c(=O)n21 (centres undefined) | - | - | 14 | - | - | - | -
CC(=O)c1ccc(N2CCN(C(=O)c3ccc4ccccc4n3)CC2)cc1 | - | - | - | - | - | - | .
O=C(CN1C(=O)C2CCCCC2C1=O)Nc1ccc(S(=O)(=O)Nc2ncccn2)cc1 (centres undefined) | - | - | - | - | - | - | .
C=CCc1cc(OC)ccc1OCCOCCN1CCc2ccccc2C1 | - | - | - | - | - | - | .
COc1ccc(/C=N/NC(=O)C(=O)N2CCCCCC2)cc1 | - | - | - | - | - | - | .
CCOc1ccc2c(c1)OC(c1ccc(OC)cc1)(C(F)(F)F)NC2=O (centres undefined) | - | - | - | - | - | - | .
COc1ccc(C(=O)Oc2cccc(Nc3ncnc4ccccc34)c2)cc1OC | - | - | 15.7 | - | - | - | 14.7
COc1ccc(NC(=O)CN2C(=O)CC(C)S(=O)(=O)c3ccccc32)cc1 (centres undefined) | - | - | - | - | - | - | .
COc1ccc(Cc2nnc(SCC(=O)N3CCN(c4ccccc4)CC3)o2)cc1 | - | - | 24 | - | - | - | 30
Cc1nc(S/C(=C/c2ccc(-c3ccc(Cl)cc3)o2)C(=O)O)n[nH]1 | - | - | 20.2 | - | - | - | 19.0
CCN1CCN(c2ccc(S(=O)(=O)N3CCCCC3)cc2NC(=O)c2cccc(OC(F)F)c2)CC1 | - | - | - | - | - | - | .
C#CCOCCOCCOCCNc1nc(N2CCN(C(=O)[C@H](Cc3cc4ccccc4[nH]3)n3cc([C@@H](N)C(C)CC)nn3)CC2)nc(N2CCN(C(=O)[C@H](Cc3cc4ccccc4[nH]3)n3cc([C@@H](N)Cc4ccc(O)cc4)nn3)CC2)n1 (some centres undefined) | - | - | 17 | - | - | - | 34
O=C(Nc1ccc[n+](CC(=O)c2cccc3ccccc23)c1)c1ccccc1 | - | - | - | - | - | - | .
CC1CN(Cc2cc(=O)oc3cc(O)c(Cl)cc23)CC(C)O1 (centres undefined) | - | - | 16 | - | - | - | 42
COc1ccccc1-c1nnc(C2CCN(S(=O)(=O)c3cccc([N+](=O)[O-])c3)CC2)o1 | - | - | - | - | - | - | .
CCC(C)(C)N(C(=O)CCC(=O)Nc1cc(C)on1)C(C(=O)NC(C)(C)C)c1ccc(OC)cc1 (centres undefined) | - | - | - | - | - | - | .
COc1cc2c(=O)n(CC3CCCO3)c(=O)n(CC(=O)Nc3cccc(Cl)c3)c2cc1OC (centres undefined) | - | - | - | - | - | - | .
S=c1[nH]nc(-c2cc3c(s2)-c2ccccc2CC3)o1 | - | - | 17 | - | - | - | 21
Cc1sc(NC(=O)c2ccccc2)c(C#N)c1-c1ccccc1 | - | - | - | - | - | - | .
COCCn1c(=NC(=O)c2ccc(S(=O)(=O)N3CCOCC3)cc2)sc2cc(S(N)(=O)=O)ccc21 | - | - | 17.3 | - | - | - | 27.2
CC1(C2CC2)NC(=O)N(CC(=O)N2CCN(S(=O)(=O)c3ccc(F)c(F)c3)CC2)C1=O (centres undefined) | . | - | - | - | - | . | .
COc1cc(NC(=O)c2onc(C)c2Cl)cc(OC)c1OC | - | - | - | - | - | - | .
O=S(=O)(Nc1cc(S(=O)(=O)N2CCOCC2)ccc1NCC1CCCO1)c1ccc(F)cc1 (centres undefined) | . | - | - | - | - | . | .
CCN(c1ccccc1)c1nc(=O)c2cccnc2s1 | - | - | - | - | - | - | .
SMILES | Fam108B inh | LYPLA2 inh | LYPLA1 inh | PME-1 primary | PAD4 FP inh | GSTO1 inh | LYPLA1 conf
OCCN(CCO)c1ccc(C(c2ccccc2Cl)c2ccc(N(CCO)CCO)cc2Cl)c(Cl)c1 | - | - | 15 | - | - | - | 17
COc1ccc(CNC(=O)Cn2ccc3cc(S(=O)(=O)N4CCCC4)ccc32)cc1OC | - | - | 24 | - | - | - | -
Fc1cccc(C[n+]2csc3ccccc32)c1 | - | - | - | - | - | - | .
O=C(COC(=O)C1CC2C=CC1C2)Nc1cccc(S(=O)(=O)N2CCCCC2)c1 (centres undefined) | - | - | 16 | - | - | - | 28
CCOC(=O)C1CCN(S(=O)(=O)c2ccc3c(c2)CC(C)N3C(=O)C2CCC2)CC1 (centres undefined) | - | - | 16 | - | - | - | 24
Cc1cc(C)nc(SCc2ccc(C(=O)N/N=C3\CCCC(=O)C3)cc2)n1 | - | - | - | - | - | - | .
COc1ccc(-c2nnc(Nc3nc4c(OC)cccc4s3)o2)cc1 | - | - | 17.4 | - | - | - | 41.4
COC(=O)c1cc(-c2cccc(OC)c2)c2c(=O)[nH]c(=O)n(C)c2n1 | - | - | - | - | - | - | .
O=c1ccc2ccc(Oc3ccc([N+](=O)[O-])cc3[N+](=O)[O-])cc2o1 | - | 58 | 40 | 42 | - | - | 40
O=C(NCC(=O)N(c1cccc(F)c1)C(C(=O)NC1CCCC1)c1cccnc1)c1ccco1 (centres undefined) | - | - | - | - | - | - | .
CCOC(=O)c1ccc(N2C(=O)c3n[nH]c(C)c3C2c2ccc(OC)c(OC)c2)cc1 (centres undefined) | - | - | 29 | - | - | - | 42
Cc1ccsc1C1Nc2ccc3ncccc3c2C2=C1C(=O)CCC2 (centres undefined) | - | - | 28 | - | - | - | 31
COC(=O)C1CCN(c2c([N+](=O)[O-])cc(C(F)(F)F)cc2[N+](=O)[O-])CC1 | - | - | 32 | - | - | - | 33
O=C(OCC(=O)c1ccc[nH]1)c1ccc([N+](=O)[O-])cc1 | . | - | - | - | - | . | .
CC(OC(=O)c1cc(S(=O)(=O)N2CCOCC2)ccc1Br)C(=O)N1CCOCC1 (centres undefined) | . | - | - | - | - | . | .
Cc1cnc(C(=O)OC(C(=O)Nc2cc(C(F)(F)F)ccc2Cl)c2ccccc2)cn1 (centres undefined) | - | - | 32 | - | - | - | -
COc1cc(/C=N/N2CCN(Cc3ccc(Cl)cc3)CC2)cc(Br)c1O | - | - | 49 | - | - | - | 54
CCOC(=O)/C=C/C(=O)OCc1csc(CC(=O)Nc2ccccc2C)n1 | - | - | - | - | - | - | .
Cc1cc(Nc2ccc(O)cc2)ccc1N | . | - | 16 | 36 | 35 | . | -
